Several values for one entry are separate records, joined by “and”; a condition that tells them apart may be missing. Identical values can stand only once. Activity calls are given as the source filed them. Unless noted, calls come from the whole dose curve; as a rule, active = well fitted curve in the direction sought with a large enough effect in the repeat runs; inconclusive = weak or mixed curves; inactive = no such curve, though single readings can be large; an effect the other way counts as inactive or inconclusive.

Test [1] is described as follows: qHTS assay to identify small molecule antagonists of the glucocorticoid receptor (GR) signaling pathway - cell viability counter screen (AID 720693; note: nearly all actives have a fitted effect of over 55% in size; note: potency is the fitted concentration of half-maximal effect). (In general: In qHTS, concentration-response curves come from the screen itself.)
Test [2] in a line: qHTS assay to identify small molecule antagonists of the androgen receptor (AR) signaling pathway - cell viability counter screen (AID 743033; note: nearly all actives have a fitted effect of over 45% in size; note: potency is the fitted concentration of half-maximal effect).
Test [3] addresses Androgen receptor (Homo sapiens) (UniProt P10275). The experiment in a line: qHTS assay to identify small molecule antagonists of the androgen receptor (AR) signaling pathway using the MDA cell line (AID 743042; note: nearly all actives have a fitted effect of over 55% in size). An outline of the steps:
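MDA-kb2 cells (human breast carcinoma, stably carrying an MMTV-luciferase reporter responsive to AR and GR) were plated at 3,000 cells/well and preincubated 5 hr at 37C, then given compound plus R1881 agonist for 16 h. ONE-Glo luminescence was read.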

A short description of test [4]: qHTS assay to identify small molecule antagonists of the thyroid receptor (TR) signaling pathway - cell viability counter screen (AID 743064). Note: nearly all actives have a fitted effect of over 50% in size. Note: potency is the fitted concentration of half-maximal effect. Summed up: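 Viability of T3-stimulated (1 nM final) GH3.TRE-Luc cells is measured by CellTiter-Fluor fluorescence after 23.5 h compound exposure at 37 °C plus 30 min reagent incubation.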
Test [5] is described as follows: qHTS assay to identify small molecule antagonists of the thyroid receptor (TR) signaling pathway (AID 743065). Note: nearly all actives have a fitted effect of over 55% in size. Note: potency is the fitted concentration of half-maximal effect. Summed up:
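GH3.TRE-Luc rat pituitary cells carrying two TR response elements driving luciferase were plated for 4 h, given compound plus 1 nM T3 (final), and incubated 23.5 h at 37 C. ONE-Glo luminescence measured reporter inhibition; CellTiter-Fluor fluorescence tracked cytotoxicity.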

Test [6] deals with thyroid hormone receptor (rat, GH3 cells). The experiment in a line: qHTS assay to identify small molecule agonists of the thyroid receptor (TR) signaling pathway (AID 743066; calls by dose curve).
The target of test [7] is Estrogen receptor (Homo sapiens) (UniProt P03372). The experiment in a line: qHTS assay to identify small molecule antagonists of the estrogen receptor alpha (ER-alpha) signaling pathway (AID 743069; active = well fitted curve in the direction sought with a large enough effect in the signal ratio in the repeat runs, not every such curve was filed as active; inconclusive = weak or mixed curves, or effect the other way; inactive = no such curve, though single readings can be large or run the other way; the % refers to the signal ratio; note: potency is the fitted concentration of half-maximal effect). An outline of the steps: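 HEK293 cells stably carrying an ER-alpha-UAS-bla beta-lactamase reporter were pre-cultured overnight in 2% charcoal-stripped FBS medium. Test compounds in DMSO were added together with 17beta-estradiol for 18 hr at 37C. Read-out was fluorescence after 2 hr with LiveBLAzer B/G FRET substrate at room temperature.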

Test [8] has the same target. The experiment in a line: qHTS assay to identify small molecule agonists of the estrogen receptor alpha (ER-alpha) signaling pathway (AID 743075; calls by dose curve; note: potency is the fitted concentration of half-maximal effect).
The target is the same in test [9]. The experiment in a line: qHTS assay to identify small molecule agonists of the estrogen receptor alpha (ER-alpha) signaling pathway using the BG1 cell line (AID 743079). Note: nearly all actives have a fitted effect of over 20% in size. Note: potency is the fitted concentration of half-maximal effect.
Test [10] can be described thus: qHTS assay to identify small molecule antagonists of the estrogen receptor alpha (ER-alpha) signaling pathway using the BG1 cell line (AID 743080; calls by dose curve;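 note: BG1 cells stimulated with 17beta-estradiol alongside compound; nearly all actives have a fitted effect of over 25% in size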; note: potency is the fitted concentration of half-maximal effect). Summed up: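 Seeding, 24 h rest, compound transfer from DMSO, 17beta-estradiol addition, 21.5 h incubation, CellTiter-Fluor (30 min, 37 C), then ONE-Glo (30 min, room temperature): this sequence was run on BG1-Luc-4E2 reporter cells.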

Test [11] in a line: qHTS assay to identify small molecule antagonists of the estrogen receptor alpha (ER-alpha) signaling pathway using the BG1 cell line - cell viability counter screen (AID 743081).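 Note: compound given together with 17beta-estradiol as the ER stimulus; nearly all actives have a fitted effect of over 45% in size.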 Note: potency is the fitted concentration of half-maximal effect.
In test [12] the target is Aromatase (Homo sapiens) (UniProt P11511). The experiment in a line: qHTS assay to identify aromatase inhibitors (AID 743083). Note: nearly all actives have a fitted effect of over 55% in size. Note: potency is the fitted concentration of half-maximal effect.
A short description of test [13]: qHTS assay for identifying genotoxic compounds that show differential cytotoxicity against isogenic chicken DT40 cell lines with known DNA damage response pathways - wild type cell line (AID 743012). Note: nearly all actives have a fitted effect of over 60% in size. Note: potency is the fitted concentration of half-maximal effect. An outline of the steps: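 First, wild type DT40 cells were plated at 300 per well and equilibrated about 0.5 h at 37 C/5% CO2. Next, compounds in DMSO were added and exposure lasted 40 h. Finally, CellTiter-Glo was added for 30 min at room temperature and luminescence recorded.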

Test [14] is described as follows: qHTS assay for identifying genotoxic compounds that show differential cytotoxicity against isogenic chicken DT40 cell lines with known DNA damage response pathways - Rad54/Ku70 mutant cell line (AID 743015). Note: nearly all actives have a fitted effect of over 60% in size. Note: potency is the fitted concentration of half-maximal effect.
Test [15] is described as follows: qHTS assay to identify small molecule antagonists of the androgen receptor (AR) signaling pathway using the MDA cell line - cell viability counter screen (AID 743041; note: nearly all actives have a fitted effect of over 45% in size; note: potency is the fitted concentration of half-maximal effect). An outline of the steps:
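MDA-kb2 AR-luc human breast carcinoma cells (MMTV-luciferase, AR/GR responsive) were treated with compounds plus R1881 agonist for 16 h at 37 °C. Viability was read as CellTiter-Fluor fluorescence in the same wells as the reporter assay.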

Test [16] can be described thus: qHTS assay to identify small molecule antagonists of the estrogen receptor alpha (ER-alpha) signaling pathway - cell viability counter screen (AID 743074; calls by dose curve; note: nearly all actives have a fitted effect of over 45% in size).
Test [17] is described as follows: qHTS assay for identifying genotoxic compounds that show differential cytotoxicity against isogenic chicken DT40 cell lines with known DNA damage response pathways - Rev3 mutant cell line (AID 743014). Note: nearly all actives have a fitted effect of over 55% in size. Note: potency is the fitted concentration of half-maximal effect.
In test [18] the target is Androgen receptor (Homo sapiens) (UniProt P10275). In words: qHTS assay to identify small molecule agonists of the androgen receptor (AR) signaling pathway (AID 743036; active = well fitted activation curve with a large enough effect in the signal ratio in the repeat runs, with a control signal flat, not every such curve was filed as active; inconclusive = weak or mixed curves, or effect the other way; inactive = no such curve, though single readings can be large or run the other way; the % refers to the signal ratio). An outline of the steps: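 Screening used 2,000 AR-bla HEK293 cells per well, treated 16 h at 37C with test compounds in DMSO alongside positive and DMSO-only controls; beta-lactamase activity was then read by LiveBLAzer B/G FRET fluorescence after 2 h at room temperature.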

For test [19] the target is unchanged. In words: qHTS assay to identify small molecule antagonists of the androgen receptor (AR) signaling pathway (AID 743035; active = well fitted inhibition curve with a large enough effect in the signal ratio in the repeat runs, not every such curve was filed as active; inconclusive = weak or mixed curves, or effect the other way; inactive = no such curve, though single readings can be large or run the other way; the % refers to the signal ratio). An outline of the steps:
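Beta-lactamase FRET read (2 h RT incubation with LiveBLAzer B/G) following 16 h of compound plus R1881 treatment of AR-UAS-bla HEK293 cells, which had been pre-incubated 4 h at 37C.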

Test [20] has the same target. In words: qHTS assay to identify small molecule agonists of the androgen receptor (AR) signaling pathway using the MDA cell line (AID 743040; note: nearly all actives have a fitted effect of over 20% in size). Summed up:
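MDA-kb2 breast carcinoma cells stably carrying an MMTV-driven luciferase reporter (AR- and GR-responsive) were seeded and held 5 h at 37C, 0% CO2, then exposed to compounds in DMSO for 16 h. Luminescence was read 30 min after ONE-Glo addition.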

Estrogen receptor (Homo sapiens), sequence (P03372 whole entry, looked up): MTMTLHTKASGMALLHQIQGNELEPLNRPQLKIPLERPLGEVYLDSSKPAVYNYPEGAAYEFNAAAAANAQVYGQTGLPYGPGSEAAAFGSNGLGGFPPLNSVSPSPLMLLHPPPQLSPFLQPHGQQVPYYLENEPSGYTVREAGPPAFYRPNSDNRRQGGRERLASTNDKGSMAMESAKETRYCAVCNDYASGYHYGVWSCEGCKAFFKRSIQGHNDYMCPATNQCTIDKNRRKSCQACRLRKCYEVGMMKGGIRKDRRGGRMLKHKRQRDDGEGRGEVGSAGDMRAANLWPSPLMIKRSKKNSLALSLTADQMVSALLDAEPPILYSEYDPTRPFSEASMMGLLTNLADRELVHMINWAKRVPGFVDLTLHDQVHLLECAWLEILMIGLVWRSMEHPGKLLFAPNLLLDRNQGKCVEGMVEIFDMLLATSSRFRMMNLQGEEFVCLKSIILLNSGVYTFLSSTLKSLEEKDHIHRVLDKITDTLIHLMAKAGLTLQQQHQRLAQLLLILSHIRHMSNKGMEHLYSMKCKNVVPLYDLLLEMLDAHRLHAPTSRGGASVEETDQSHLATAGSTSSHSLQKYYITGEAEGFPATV
Aromatase (Homo sapiens), sequence (P11511 whole entry, looked up): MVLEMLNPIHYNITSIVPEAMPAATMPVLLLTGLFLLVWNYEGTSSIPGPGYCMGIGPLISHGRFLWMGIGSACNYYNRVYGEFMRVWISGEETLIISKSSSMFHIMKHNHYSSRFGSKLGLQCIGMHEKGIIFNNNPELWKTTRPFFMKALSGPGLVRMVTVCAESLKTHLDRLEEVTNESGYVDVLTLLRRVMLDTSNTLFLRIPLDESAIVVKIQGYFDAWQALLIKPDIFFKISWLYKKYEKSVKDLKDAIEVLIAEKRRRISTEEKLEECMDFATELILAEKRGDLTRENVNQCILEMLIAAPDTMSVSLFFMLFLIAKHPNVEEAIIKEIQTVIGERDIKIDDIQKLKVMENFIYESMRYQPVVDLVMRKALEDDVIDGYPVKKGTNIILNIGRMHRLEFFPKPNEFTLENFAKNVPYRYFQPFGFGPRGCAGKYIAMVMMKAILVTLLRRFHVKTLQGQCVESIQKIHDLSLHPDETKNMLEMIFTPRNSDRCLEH
Androgen receptor (Homo sapiens), sequence (P10275 whole entry, looked up): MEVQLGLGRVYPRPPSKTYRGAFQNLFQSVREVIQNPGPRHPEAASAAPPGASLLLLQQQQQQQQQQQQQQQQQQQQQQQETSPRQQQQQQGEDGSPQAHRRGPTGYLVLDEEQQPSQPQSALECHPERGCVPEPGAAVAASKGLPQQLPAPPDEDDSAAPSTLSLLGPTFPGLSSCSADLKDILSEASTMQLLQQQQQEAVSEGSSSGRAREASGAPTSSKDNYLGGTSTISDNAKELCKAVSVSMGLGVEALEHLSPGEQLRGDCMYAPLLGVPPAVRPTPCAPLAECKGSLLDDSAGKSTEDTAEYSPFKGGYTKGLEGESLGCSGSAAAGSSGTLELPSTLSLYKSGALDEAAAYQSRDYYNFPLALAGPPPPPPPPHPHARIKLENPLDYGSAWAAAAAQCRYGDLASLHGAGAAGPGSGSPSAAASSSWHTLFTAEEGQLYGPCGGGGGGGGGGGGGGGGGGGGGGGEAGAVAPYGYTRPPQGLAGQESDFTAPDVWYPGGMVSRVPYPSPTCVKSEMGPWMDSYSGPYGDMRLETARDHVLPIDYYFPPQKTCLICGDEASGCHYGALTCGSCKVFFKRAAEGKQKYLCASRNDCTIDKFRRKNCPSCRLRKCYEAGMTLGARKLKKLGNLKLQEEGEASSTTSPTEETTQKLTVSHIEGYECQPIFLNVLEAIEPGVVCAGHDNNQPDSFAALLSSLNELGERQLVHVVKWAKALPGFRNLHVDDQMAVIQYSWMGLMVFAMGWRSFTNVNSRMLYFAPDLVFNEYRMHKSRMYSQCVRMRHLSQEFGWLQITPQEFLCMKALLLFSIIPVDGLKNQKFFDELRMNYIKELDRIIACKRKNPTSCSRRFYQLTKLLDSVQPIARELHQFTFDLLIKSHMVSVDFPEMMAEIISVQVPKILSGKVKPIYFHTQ

Take `Cc1ccc(OP(=O)(Oc2ccccc2)Oc2ccccc2)cc1`: the Potency result in [1], in [2], in [3], in test [4], in test [5] and in [7] was “inactive” in each case. The Potency entry in test [8], in [10], in test [11] and in test [12] was “inactive” throughout. Further, the call in [6] was inactive. Besides, the Potency in test [9] is 3.91 µM (active).

With `Oc1c(Cl)c(Cl)cc(Cl)c1Cl`, the Potency entry in test [1] and in [8] was “inactive” in each case. Further, the Potency is 66.7 µM (active) in test [13], 23.7 µM (active) in test [5], 15.1 µM [inconclusive] (active) in test [7] and 74.8 µM (active) in test [10]. For the same molecule, the molecule was called inactive in test [6].

On to `Fc1cccc(Cl)c1CCl`, for which the Potency result in test [1], in [14], in test [2], in test [15], in test [4] and in [5] was “inactive” in each case. The Potency result in test [16], in [8], in test [9], in test [10], in [11] and in [12] was “inactive” throughout. Further, the outcome in test [6] was inactive.

As to `Cc1c(Cl)c(=O)oc2cc(OP(=O)(OCCCl)OCCCl)ccc12`, the Potency result in test [1], in test [2], in test [5], in test [7], in test [16] and in test [8] was “inactive” each time. Moreover, the Potency entry in test [9], in test [10] and in [12] was “inactive” in each case. For the same molecule, the result in test [6] was inactive.

Consider `CCOc1cc(C(C)(C)C)ccc1C1COC(c2c(F)cccc2F)=N1` (stereo unspecified), for which the Potency in test [13] is 26.3 µM (active); in test [17], 23.4 µM (active); in [14] it was 11.7 µM (active); in test [4], 18.6 µM (active); in test [5], 16.6 µM (active); in test [12] it was 41.6 µM (active). The Potency entry in test [2], in [18], in [15], in [16], in [8] and in [10] was “inactive” in each case. Moreover, the Potency entry in test [11] was “inactive”.

In the case of `CC(C)(C)c1cc([N+](=O)[O-])cc(C(C)(C)C)c1O`, the Potency in test [13] is 6.86 µM (active); in [17] it was 10.9 µM (active); in test [14] it was 7.7 µM (active); in [2], 5.49 µM (active); in [15], 12.2 µM (active); in test [4], 12.2 µM (active). Besides, the Potency in [5] is 6.86 µM (active); in [12] it was 17.2 µM (active). The result in test [6] was inactive.

Regarding `Cc1cc(C(F)(C(F)(F)F)C(F)(F)F)ccc1NC(=O)c1cccc(I)c1C(=O)NC(C)(C)CS(C)(=O)=O`, the Potency result in test [1], in [2], in test [15], in test [4], in test [16] and in [8] was “inactive” in each case. For the same molecule, the Potency result in test [10], in test [11] and in [12] was “inactive” each time. Also, the Potency was 43.5 µM (active) in [17], 30.8 µM (active) in test [14] and 21.8 µM (active) in [5]. Besides, the molecule was classed as inactive in test [6].

Regarding `O=C(CBr)c1ccc(O)cc1`, the Potency result in test [1], in [15], in [4], in [5], in [16] and in test [11] was “inactive” each time. Moreover, the Potency entry in test [12] is “inactive”. Moreover, the Potency in test [17] is 68.6 µM (active). The outcome in [6] was inactive.

Regarding `CC(C)N1C(=O)N(c2ccccc2)CSC1=NC(C)(C)C`, the Potency in test [13] was 21.7 µM (active); in test [17], 19.3 µM (active); in test [14], 24.3 µM (active); in test [7], 49 µM [inconclusive] (active). Moreover, the Potency entry in test [2], in test [19], in [15], in test [16], in [8] and in [11] was “inactive” throughout.

For the molecule `[CH3][Hg][Cl]`, the Potency in test [1] was 19.5 µM (active); in [14], 48.4 µM (active); in [4], 0.861 µM (active); in test [5], 1.22 µM (active); in [11] it was 34.3 µM (active); in [12], 27.2 µM (active). Besides, the Potency entry in [2], in test [15], in test [3], in test [16] and in test [9] was “inactive” throughout.

`CCC(C)(C)C(=O)OC1=C(c2ccc(Cl)cc2Cl)C(=O)OC12CCCCC2`: the Potency result in [1], in test [2], in test [18], in test [20], in [15] and in test [3] was “inactive” throughout. The Potency entry in [16], in test [8], in test [11] and in test [12] was “inactive” in each case. Besides, the Potency in test [5] and in test [9] was 54.5 µM (active) throughout. In addition, the outcome in test [6] was inactive.

As for `COP(=S)(OC)Oc1cc(Cl)c(Br)cc1Cl`, the Potency result in test [1], in test [15], in test [4], in [9], in test [10] and in test [11] was “inactive” each time. Moreover, the Potency result in test [12] was “inactive”. Also, the Potency in test [17] was 61.1 µM (active); in test [5] it was 61.1 µM (active); in test [8] it was 54.9 µM [inconclusive] (active). Further, the outcome in test [6] was inactive.

On to `O=c1oc2ccccc2c(O)c1Cc1c(O)c2ccccc2oc1=O`, for which the Potency entry in test [13], in test [17], in [14], in test [2], in test [19] and in test [18] was “inactive” each time. The Potency result in test [15], in test [3], in [4], in test [11] and in [12] was “inactive” in each case. Moreover, the Potency in test [5] is 11.4 µM (active). Further, the molecule was called inactive in [6].

For `CCOC(=O)OC1=C(c2cc(C)ccc2C)C(=O)NC12CCC(OC)CC2` (stereo unspecified), the Potency entry in [1], in test [15], in [7], in test [8], in test [10] and in test [11] was “inactive” each time. Also, the Potency result in test [12] is “inactive”. The Potency in test [17] was 30.6 µM (active); in test [5] it was 54.4 µM (active). The molecule was classed as inactive in test [6].

In the case of `c1ccc(Nc2ccc3ccccc3c2)cc1`, the Potency entry in test [1], in test [15], in test [7], in test [16], in test [8] and in test [11] was “inactive” each time. In test [12], the Potency entry is “inactive”. The Potency in [17] is 54.2 µM (active); in test [14], 60.8 µM (active); in [4], 60.8 µM (active); in [9] it was 19.2 µM (active) and 9.69 µM (active). Besides, in test [6], the molecule was classed as inactive.

(Values after PubChem BioAssay (Tox21).)
